PubChem BioAssay (NCATS)
Where “and” joins values, the source holds several entries; their conditions need not be identical. Identical values can stand only once. Results filed as inconclusive are left out. Calls of active or inactive are those of the source. The call rests on the fitted dose curve; in most records, active means well fitted inhibition curve with a large enough effect; inconclusive means small, poorly fitted or top-dose-only effect; inactive means flat fitted curve, though single readings scatter.

How the values were obtained:
KB-3-1 = assay: Cytotoxic Profiling of Annotated Libraries Using Quantitative High-Throughput Screening (AID 1296008); settings: Five cell lines viability, CellTiter-Glo ATP luminescence, 48-72 h; max response: active compounds read low
Procedure, shortened: (§1)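 Cytotoxicity was measured as CellTiter-Glo ATP luminescence, read after 10 min at room temperature. Compound treatment of the cells lasted 48 or 72 hr at 37 degrees Celsius in a qHTS format.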

NIH3T3 [1] = assay: as above; settings: Five cell lines viability, CellTiter-Glo ATP luminescence, 48-72 h; max response: active compounds read low
Procedure, shortened: as §1

HACAT = assay: qHTS assay to identify novel small-molecules to repurpose for Merkel cell carcinoma treatment (AID 1296009); settings: MCC and control cell lines, CellTiter-Glo viability, 72 h; at 44.8 µM (top of the series) unless noted
Procedure, shortened: (§2)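 Cell viability, measured as CellTiter-Glo luminescence, was normalized between DMSO and no-cell wells. The cells had been exposed to 8- or 11-point compound dilutions for 72 hr at 37 degree celsius.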

HEK293T = assay: as above; settings: MCC and control cell lines, CellTiter-Glo viability, 72 h; at 44.8 µM (top of the series) unless noted
Procedure, shortened: as §2

MCC-13 = assay: as above; settings: MCC and control cell lines, CellTiter-Glo viability, 72 h; series mostly up to 46 µM
Procedure, shortened: as §2

MCC-26 = assay: as above; settings: MCC and control cell lines, CellTiter-Glo viability, 72 h; series mostly up to 46 µM
Procedure, shortened: as §2

MKL-1 = assay: as above; settings: MCC and control cell lines, CellTiter-Glo viability, 72 h; series mostly up to 46 µM
Procedure, shortened: as §2

MKL-2 = assay: as above; settings: MCC and control cell lines, CellTiter-Glo viability, 72 h; series mostly up to 46 µM
Procedure, shortened: as §2

UISO = assay: as above; settings: MCC and control cell lines, CellTiter-Glo viability, 72 h; series mostly up to 46 µM
Procedure, shortened: as §2

NIH3T3 [2] = assay: as above; settings: MCC and control cell lines, CellTiter-Glo viability, 72 h; at 44.8 µM (top of the series) unless noted
Procedure, shortened: as §2
Further: nearly all actives have a fitted effect of over 60% in size.
On the % scale 0 is the no-effect control and ±100 the full control effect.

CC1=C(C/C=C(\C)CCC[C@H](C)CCC[C@H](C)CCCC(C)C)C(=O)c2ccccc2C1=O
inactive: max response (KB-3-1) -12.7% | max response (NIH3T3 [1]) 1.11% | outcome (HACAT) | outcome (HEK293T) | Potency (MCC-13) | Potency (MCC-26) | Potency (MKL-1) | Potency (MKL-2) | Potency (UISO)

CN(C)CCCO[C@@H]1[C@H]2OC(C)(C)O[C@H]2O[C@@H]1C(O)CO (some centres undefined)
inactive: max response (KB-3-1) 3.47% | max response (NIH3T3 [1]) -0.499% | outcome (HACAT) | outcome (HEK293T) | Potency (MCC-13) | Potency (MCC-26) | Potency (MKL-1) | Potency (MKL-2) | Potency (UISO)

Cc1ncc([N+](=O)[O-])n1CC(O)CCl (centres undefined)
inactive: max response (KB-3-1) 18% | max response (NIH3T3 [1]) -5.9% | outcome (HACAT) | outcome (HEK293T) | Potency (MCC-13) | Potency (MCC-26) | Potency (MKL-1) | Potency (MKL-2) | Potency (UISO)

NCCNCCNCCNCCN
inactive: max response (KB-3-1) -4.72% | max response (NIH3T3 [1]) -0.231% | outcome (HACAT) inactive [at 9.27 µM] | outcome (HEK293T) inactive [at 9.27 µM] | activity change, negative = cytotoxicity (MCC-13) 6.32% [at 9.22 µM] | activity change, negative = cytotoxicity (MCC-26) -6.59% [at 9.22 µM] | activity change, negative = cytotoxicity (MKL-1) -8% [at 9.22 µM] | activity change, negative = cytotoxicity (MKL-2) -0.706% [at 9.22 µM] | activity change, negative = cytotoxicity (UISO) 44% [at 9.22 µM]

Nc1ccc(S(=O)(=O)Nc2ccccc2)cc1
inactive: max response (KB-3-1) 8.52% | max response (NIH3T3 [1]) 3.32% | outcome (HACAT) | outcome (HEK293T) | Potency (MCC-13) | Potency (MCC-26) | Potency (MKL-1) | Potency (MKL-2) | Potency (UISO)

O=C(O)c1ccccc1-c1ccc(C(F)(F)F)cc1
inactive: max response (KB-3-1) -5.64% | max response (NIH3T3 [1]) -3.57% | outcome (HACAT) | outcome (HEK293T) | Potency (MCC-13) | Potency (MCC-26) | Potency (MKL-1) | Potency (MKL-2) | Potency (UISO)

CCCCOC(=O)c1ccc(O)cc1
inactive: max response (KB-3-1) 0.659% | max response (NIH3T3 [1]) -12.6% | outcome (HACAT) | outcome (HEK293T) | Potency (MCC-13) | Potency (MCC-26) | Potency (MKL-1) | Potency (MKL-2) | Potency (UISO)

C=CCn1c(=O)n([C@@H]2O[C@H](CO)[C@@H](O)[C@H]2O)c2nc(N)[nH]c(=O)c21
inactive: max response (KB-3-1) 17% | max response (NIH3T3 [1]) 4.38% | outcome (HACAT) | outcome (HEK293T) | Potency (MCC-13) | Potency (MCC-26) | Potency (MKL-1) | Potency (MKL-2) | Potency (UISO)

Cc1cc(O)cc2c1O[C@](C)(CCC[C@H](C)CCC[C@H](C)CCCC(C)C)CC2
inactive: max response (KB-3-1) -4.01% and 1.69% | outcome (NIH3T3 [1]) | outcome (HACAT) | Potency (MCC-13) | Potency (MCC-26) | Potency (MKL-1) | Potency (MKL-2) | outcome (NIH3T3 [2]) | Potency (UISO)

O=C(O)CN1C(=O)c2cccc3cccc(c23)C1=O
inactive: max response (KB-3-1) -7.36% | max response (NIH3T3 [1]) 0.928% | outcome (HACAT) | outcome (HEK293T) | Potency (MCC-13) | Potency (MCC-26) | Potency (MKL-1) | Potency (MKL-2) | Potency (UISO)

CCCOC(=O)c1ccccc1
inactive: max response (KB-3-1) -10.8% | max response (NIH3T3 [1]) 2.42% | outcome (HACAT) | outcome (HEK293T) | Potency (MCC-13) | Potency (MCC-26) | Potency (MKL-1) | Potency (MKL-2) | Potency (UISO)

CC[C@@]1(c2ccccc2)NC(=O)N(C)C1=O
inactive: max response (KB-3-1) 31.6% | max response (NIH3T3 [1]) 1.13% | outcome (HACAT) | outcome (HEK293T) | Potency (MCC-13) | Potency (MCC-26) | Potency (MKL-1) | Potency (MKL-2) | Potency (UISO)

Cc1ncc(COP(=O)(O)O)c(C=O)c1O
inactive: max response (KB-3-1) -1.97% | max response (NIH3T3 [1]) 3.84% | outcome (HACAT) | outcome (HEK293T) | Potency (MCC-13) | Potency (MCC-26) | Potency (MKL-1) | Potency (MKL-2) | Potency (UISO)

O=C1O[C@H](CO)[C@@H](O)[C@H](O)[C@H]1O
inactive: max response (KB-3-1) 25.2% | max response (NIH3T3 [1]) -2.57% | outcome (HACAT) | outcome (HEK293T) | Potency (MCC-13) | Potency (MCC-26) | Potency (MKL-1) | Potency (MKL-2) | Potency (UISO)

O=C1OC(OC(=O)c2cccnc2Nc2cccc(C(F)(F)F)c2)c2ccccc21 (centres undefined)
inactive: max response (KB-3-1) 7.28% | max response (NIH3T3 [1]) -3.9% | outcome (HACAT) | outcome (HEK293T) | Potency (MCC-13) | Potency (MCC-26) | Potency (MKL-1) | Potency (MKL-2) | Potency (UISO)

N[C@H](C(=O)O)c1ccc(O)cc1
inactive: max response (KB-3-1) 2.74% | max response (NIH3T3 [1]) -1.62% | outcome (HACAT) inactive [at 17.4 µM] | outcome (HEK293T) inactive [at 17.4 µM] | Potency (MCC-13) | Potency (MCC-26) | Potency (MKL-1) | Potency (MKL-2) | Potency (UISO)

O=C(O)COc1nn(Cc2ccccc2)c2ccccc12
inactive: max response (KB-3-1) -3.25% | max response (NIH3T3 [1]) 2.16% | outcome (HACAT) | outcome (HEK293T) | Potency (MCC-13) | Potency (MCC-26) | Potency (MKL-1) | Potency (MKL-2) | Potency (UISO)

OC[C@H]1O[C@@H](O[C@@H]2[C@@H](CO)O[C@](O)(CO)[C@H]2O)[C@H](O)[C@@H](O)[C@H]1O
inactive: max response (KB-3-1) -20% | max response (NIH3T3 [1]) 4.19% | outcome (HACAT) | outcome (HEK293T) | Potency (MCC-13) | Potency (MCC-26) | Potency (MKL-1) | Potency (MKL-2) | Potency (UISO)

CCC(=O)Nc1ccc(O)cc1
inactive: max response (KB-3-1) 18.3% | max response (NIH3T3 [1]) 0.658% | outcome (HACAT) | outcome (HEK293T) | Potency (MCC-13) | Potency (MCC-26) | Potency (MKL-1) | Potency (MKL-2) | Potency (UISO)

COc1cc(C(=O)N2CCOCC2)cc(OC)c1OC
inactive: max response (KB-3-1) 4.09% and 1.86% | outcome (NIH3T3 [1]) | outcome (HACAT) | Potency (MCC-13) | Potency (MCC-26) | Potency (MKL-1) | Potency (MKL-2) | outcome (NIH3T3 [2]) | Potency (UISO)

NCCNCCNCCN
inactive: max response (KB-3-1) -5.28% | max response (NIH3T3 [1]) -1.13% | outcome (HACAT) | outcome (HEK293T) | Potency (MCC-13) | Potency (MCC-26) | Potency (MKL-1) | Potency (MKL-2) | Potency (UISO)
